# The antibiotic and cytotoxicity screens of Wong et al. (2023)
# About 3,300 (8.5%) of roughly 39,000 compounds were called active. This excerpt belongs to a sample that is enriched for actives.
# Tested on: HepG2
# Experiment: cytotoxicity call (relative viability < 0.9)
# Conditions: 10 µM
row,SMILES,cytotoxicity call
1,C[C@@H]1CCCCO[C@@H](CN(C)S(=O)(=O)c2ccc(Cl)cc2)[C@@H](C)CN([C@@H](C)CO)C(=O)c2cc(NS(=O)(=O)c3cccs3)ccc2O1,inactive
2,COc1ccc(S(=O)(=O)N(C)C[C@H]2OCCCC[C@@H](C)Oc3ccc(NC(=O)Nc4ccc(F)cc4)cc3C(=O)N([C@H](C)CO)C[C@@H]2C)cc1,active
3,CO[C@@H]1CN(C)C(=O)c2ccc(NC(=O)Nc3ccccc3)cc2OC[C@H](C)N(C(=O)CN(C)C)C[C@@H]1C,inactive
4,Cc1ccccc1NC(=N)N=C(N)N,active
5,C[C@@H]1CN([C@H](C)CO)C(=O)c2cc(NC(=O)c3ccccc3)ccc2O[C@@H](C)CCCCO[C@H]1CN(C)Cc1ccccc1,active
6,C[C@@H]1CN([C@H](C)CO)C(=O)Cc2cc(NC(=O)CCN3CCOCC3)ccc2O[C@@H]1CN(C)Cc1ccc(C(=O)O)cc1,inactive
7,C[C@@H]1CN([C@@H](C)CO)S(=O)(=O)c2ccc(C#Cc3ccncc3)cc2O[C@H]1CN(C)C(=O)c1ccncc1,inactive
8,C[C@H](CO)N1C[C@H](C)[C@@H](CN(C)Cc2ccc(C(=O)Nc3ccccc3N)cc2)Oc2ccc(NC(=O)Cc3ccccc3)cc2C1=O,inactive
9,C[C@@H]1CN([C@H](C)CO)C(=O)c2cc(NS(=O)(=O)c3ccc(F)cc3)ccc2O[C@@H]1CN(C)C(=O)Nc1ccc(C(F)(F)F)cc1,inactive
10,Cc1noc(C)c1NC(=O)Nc1ccc2c(c1)C(=O)N([C@H](C)CO)C[C@H](C)[C@@H](CN(C)Cc1ccc(Cl)c(Cl)c1)OCCCC[C@@H](C)O2,inactive
11,O=C(N[C@@H]1CC=CC[C@H](CC(=O)N(CCO)Cc2ccccc2)C(=O)NCC(c2ccccc2)OC1=O)OCC1c2ccccc2-c2ccccc21 (stereo partly drawn),inactive
12,Cc1nsc(-c2ccccc2)n1,inactive
13,COc1ccc2c3c([nH]c2c1)[C@H](CO)N(C[C@]13CCN(CC1)C(=O)Nc1ccc2c(c1)OCO2)C(=O)Nc1ccc(cc1)F,inactive
14,C[C@@H]1CN([C@H](C)CO)C(=O)c2cc(NC(=O)Nc3ccc(C(F)(F)F)cc3)ccc2O[C@@H]1CN(C)C(=O)NC1CCCCC1,active
15,C[C@@H]1CCCCO[C@@H](CN(C)C(=O)Nc2ccc(C(F)(F)F)cc2)[C@H](C)CN([C@H](C)CO)C(=O)c2cc(NS(=O)(=O)c3ccc(F)cc3)ccc2O1,inactive
16,C[C@H]1CCCCO[C@@H](CN(C)CC2CCCCC2)[C@@H](C)CN([C@@H](C)CO)C(=O)c2cc(NC(=O)Nc3ccccc3)ccc2O1,active
17,COc1ccc(C(=O)Nc2ccc(CN3C(=O)[C@@]4(O[C@@H](CC(=O)N5Cc6ccccc6C[C@H]5CO)[C@H]([Si](C)(C)c5ccc(OC)cc5)[C@H]4C)c4ccccc43)cc2)cc1,inactive
18,Cc1ccc(S(=O)(=O)Nc2cccc3c2O[C@H](CN(C)C(=O)Nc2ccc(C(F)(F)F)cc2)[C@@H](C)CN([C@@H](C)CO)C3=O)cc1,inactive
19,Cc1noc(C)c1S(=O)(=O)N(C)C[C@H]1OCCCC[C@H](C)Oc2ccc(NC(=O)Nc3ccccc3)cc2C(=O)N([C@H](C)CO)C[C@H]1C,inactive
20,CCCCCCc1ccc(O)cc1O.Nc1c2ccccc2nc2ccccc12,active
21,CCN(CC)CCc1nc(-c2ccccc2)no1.O=C(O)CC(O)(CC(=O)O)C(=O)O,active

row,SMILES,cytotoxicity call
1,C[C@H](CO)N1C[C@H](C)[C@H](CN(C)Cc2ccc3c(c2)OCO3)Oc2c(NS(C)(=O)=O)cccc2C1=O,inactive
2,C[C@H]1CCCCO[C@@H](CN(C)C(=O)NC2CCCCC2)[C@@H](C)CN([C@@H](C)CO)C(=O)c2cc(NC(=O)Nc3ccc(C(F)(F)F)cc3)ccc2O1,active
3,CN1CCN(C(=O)C[C@@H]2CC[C@H]3[C@H](COc4ccc(NC(=O)c5ccc(F)c(F)c5)cc4C(=O)N3C)O2)CC1,inactive
4,Nc1ccn(C[C@@H](CO)OCP(=O)(O)O)c(=O)n1,inactive
5,CCNC(=O)C[C@@H]1CC[C@@H]2[C@H](COC[C@H](O)CN2S(=O)(=O)c2ccc(Oc3ccccc3)cc2)O1,inactive
6,COc1nn(C)cc1C(=O)Nc1ccon1,inactive
7,C[C@@H]1CCCCO[C@@H](CN(C)Cc2ccc3c(c2)OCO3)[C@@H](C)CN([C@@H](C)CO)C(=O)c2cc(NC(=O)c3ccccc3)ccc2O1,inactive
8,C[C@H](CO)N1C[C@H](C)[C@@H](CN(C)Cc2ccncc2)Oc2cc(C#CCN(C)C)ccc2S1(=O)=O,inactive
9,COC(=O)c1c2oc(c1C(=O)OC)C(=O)N(C)Cc1cn(nn1)C[C@@H](Cc1ccccc1)NC(=O)N[C@H](COC(=O)NCCCCCC(=O)NO)CC2,inactive
10,COc1ccc(NC(=O)N(C)C[C@H]2OCCCC[C@H](C)Oc3ccc(NC(=O)Nc4ccc(F)cc4)cc3C(=O)N([C@@H](C)CO)C[C@H]2C)cc1,inactive
11,Cc1ccc(S(=O)(=O)Nc2ccc3c(c2)C(=O)N([C@H](C)CO)C[C@H](C)[C@@H](CN(C)Cc2ccc(Cl)c(Cl)c2)O3)cc1,active
12,C[C@@H]1CN([C@H](C)CO)C(=O)c2cc(NC(=O)CCC(F)(F)F)ccc2O[C@@H](C)CCCCO[C@@H]1CN(C)CC1CCCCC1,inactive
13,O=C(C[C@H]1CC[C@@H]2[C@H](COC[C@@H](O)CN2S(=O)(=O)c2ccc(Cl)cc2)O1)N[C@H]1CCN(Cc2ccccc2)C1,inactive
14,C[C@H](CO)N1C[C@H](C)[C@@H](CN(C)Cc2ccc(Oc3ccccc3)cc2)Oc2ccc(NS(=O)(=O)c3ccc(Cl)cc3)cc2C1=O,inactive
15,C[C@@H]1CCCCO[C@@H](CN(C)Cc2ccc3c(c2)OCO3)[C@H](C)CN([C@@H](C)CO)C(=O)c2cc(NS(=O)(=O)c3ccccc3)ccc2O1,inactive
16,C[C@H](CO)N1C[C@H](C)[C@@H](CN(C)Cc2ccccc2)Oc2ccc(NC(=O)Nc3ccc(C(F)(F)F)cc3)cc2C1=O,active
17,O=C(C=Cc1ccc(O)cc1)c1ccccc1,active
18,COc1ccc([C@H]2CC=CC[C@H](C)Oc3ccccc3C(=O)N(C)[C@H](Cc3ccccc3)C(=O)N2)c(OC)c1,inactive
19,C[C@@H]1CN([C@H](C)CO)C(=O)Cc2cc(NC(=O)Cc3cn(C)c4ccccc34)ccc2O[C@@H]1CN(C)Cc1ccc(C(F)(F)F)cc1,active
20,C[C@@H]1CCCCO[C@H](CN(C)S(=O)(=O)c2ccccc2)[C@H](C)CN([C@@H](C)CO)C(=O)c2cc(NC(=O)CCC(F)(F)F)ccc2O1,inactive
21,COCCNC(=O)C[C@H]1C[C@H]2c3cc(NC(=O)CN(C)C)ccc3O[C@H]2[C@@H](CO)O1,inactive

row,SMILES,cytotoxicity call
1,C[C@@H]1CN([C@H](C)CO)C(=O)Cc2cc(NC(=O)Nc3ccc(C(F)(F)F)cc3)ccc2O[C@@H]1CN(C)Cc1ccc(Cl)c(Cl)c1,active
2,C[C@H]1CN([C@@H](C)CO)C(=O)Cc2cc(NC(=O)Nc3cccc4ccccc34)ccc2O[C@H]1CN(C)Cc1ccc(C(F)(F)F)cc1,active
3,C[C@@H]1CCCCO[C@@H](CN(C)CC2CCCCC2)[C@@H](C)CN([C@@H](C)CO)C(=O)c2cc(NC(=O)CCC(F)(F)F)ccc2O1,inactive
4,C[C@H](CO)N1C[C@H](C)[C@H](CN(C)Cc2ccc(Oc3ccccc3)cc2)Oc2c(NC(=O)Nc3ccccc3)cccc2C1=O,inactive
5,C[C@@H]1CCCCO[C@@H](CN(C)C(=O)C2CCCCC2)[C@H](C)CN([C@H](C)CO)C(=O)c2cc(NC(=O)Cc3ccccc3)ccc2O1,inactive
6,CCN[C@H]1CCS(=O)(=O)C1,inactive
7,C[C@@H]1CN([C@H](C)CO)C(=O)Cc2cc(NS(=O)(=O)c3ccccc3)ccc2O[C@@H]1CN(C)S(=O)(=O)c1cccs1,inactive
8,C[C@H]1CN([C@@H](C)CO)C(=O)c2cc(NS(=O)(=O)c3ccc(F)cc3)ccc2O[C@@H]1CN(C)CC1CC1,inactive
9,O=C(O)c1cc(O[C@@H]2O[C@H](CO)[C@@H](O)[C@H](O)[C@H]2O)c2ccccc2c1O,inactive
10,C[C@@H]1CCCCO[C@H](CN(C)S(C)(=O)=O)[C@H](C)CN([C@@H](C)CO)C(=O)c2cc(NS(C)(=O)=O)ccc2O1,inactive
11,COc1ccc(S(=O)(=O)Nc2ccc3c(c2)C(=O)N([C@@H](C)CO)C[C@@H](C)[C@H](CN(C)S(=O)(=O)c2ccc(Cl)cc2)OCCCC[C@@H](C)O3)cc1,inactive
12,C[C@H](CO)N1C[C@H](C)[C@H](CN(C)Cc2ccc(-c3ccccc3)cc2)Oc2ccc(NC(=O)CCC(F)(F)F)cc2C1=O,active
13,CC(C)CCN1CCn2c(CO)nnc2C1,inactive
14,CCC(=O)c1ccc(Cl)s1,inactive
15,COc1ccc(NC(=O)Nc2ccc3c(c2)CC(=O)N([C@H](C)CO)C[C@@H](C)[C@@H](CN(C)S(=O)(=O)c2cn(C)cn2)O3)cc1,inactive
16,COc1ccc(C#Cc2cnc3c(c2)C(=O)N([C@H](C)CO)C[C@H](C)[C@H](CN(C)S(=O)(=O)c2ccc(C#N)cc2)O3)cc1OC,inactive
17,C[C@@H]1CCCCO[C@@H](CN(C)S(=O)(=O)c2ccc(F)cc2)[C@@H](C)CN([C@@H](C)CO)C(=O)c2cc(NC(=O)Nc3ccc(C(F)(F)F)cc3)ccc2O1,active
18,Cc1noc(C)c1S(=O)(=O)Nc1ccc2c(c1)CC(=O)N([C@H](C)CO)C[C@@H](C)[C@H](CN(C)S(=O)(=O)c1ccccc1)O2,inactive
19,O=C(C[C@@H]1CC[C@H]2[C@@H](COC[C@@H](O)CN2S(=O)(=O)c2cccc(F)c2)O1)NCc1ccncn1,inactive
20,Cc1ccc(S(=O)(=O)N(C)C[C@@H]2Oc3cc(C#Cc4ccncc4)ccc3S(=O)(=O)N([C@@H](C)CO)C[C@@H]2C)cc1,active
21,COc1ccc(NC(=O)Nc2cccc3c2O[C@H](CN(C)Cc2ccc(Oc4ccccc4)cc2)[C@@H](C)CN([C@H](C)CO)C3=O)cc1,inactive
